These results are taken from PubChem BioAssay AID2283176 (EPA ToxCast).

Molecules are shown by their SMILES. Results filed as inconclusive are left out. Active and inactive are the calls of the source. Rule for the calls: active = hit-call score of the fitted dose curve at least 0.9, where 1 is the maximum; inconclusive = response in the unintended direction; inactive = score below 0.9.

This assay concerns the target human MAP Kinase-Activated Protein Kinase 5 (MAPKAPK5), MAPKAPK5 (gene 8550) (UniProt Q8IW41). Put plainly: NVS_ENZ_hMAPKAPK5: NovaScreen (NVS) Enzymatic Assay for human MAP Kinase-Activated Protein Kinase 5 (MAPKAPK5). On the procedure:
NVS_ENZ_hMAPKAPK5 is a biochemical, single-readout assay that uses extracted gene-proteins in a cell-free assay. Measurements were taken 1 hour after chemical dosing in a 384-well plate.NVS_ENZ_hMAPKAPK5 is one of one assay component(s) measured or calculated from the NVS_ENZ_hMAPKAPK5 assay. It is designed to make measurements of enzyme activity, a form of enzyme reporter, as detected with fluorescence intensity signals by Fluorescence and electrophoretic mobility shift technology.Data from the assay component NVS_ENZ_hMAPKAPK5 was analyzed into 1 assay endpoint. This assay endpoint, NVS_ENZ_hMAPKAPK5, was analyzed in the positive analysis fitting direction relative to DMSO as the negative control and baseline of activity. Using a type of enzyme reporter, loss-of-signal activity can be used to understand changes in the enzymatic activity as they relate to the gene MAPKAPK5. Furthermore, this assay endpoint can be referred to as a primary readout, because this assay […]. To generalize the intended target to other relatable targets, this assay endpoint is annotated to the kinase intended target family, where the subfamily is serine/threonine kinase.
Binding assays used specific radioligands (tritiated, iodinated) with non-radioactive competitive displacement ligands in agonist or antagonist protocols (as indicated) and various reference compounds and inhibitors to titrate specific binding to receptors and transporters. Most enzyme assays (CYPs, kinases, phosphatases, proteases, HDACs) used recombinant protein and specific substrates (fluorescence mostly, some colorimetric and radioactive) and inhibitors, followed by a biochemical separation of substrate and product. All assays for the biochemical HTS were initially run in duplicate at a single concentration (10 uM for CYP450 assays and 25 uM for all others). Assay-chemical combinations meeting a pre-defined threshold (e.g., 30% inhibition and other criteria defined below) were then run in singleton concentration-response format with maximum concentration of 20 uM for CYPs and 50 uM for all others. Each assay was run with positive and negative controls, and concurrent controls on every plate. The follow-up (secondary) screen tested active chemical-pairs in concentration series, as well as a few additional assays not tested in the primary screen, some selected negative inactives, and several cases re-run in the concentration series for confirmatory purposes.

Chain of human MAP Kinase-Activated Protein Kinase 5 (MAPKAPK5), MAPKAPK5 (gene 8550) (Q8IW41 whole entry, looked up): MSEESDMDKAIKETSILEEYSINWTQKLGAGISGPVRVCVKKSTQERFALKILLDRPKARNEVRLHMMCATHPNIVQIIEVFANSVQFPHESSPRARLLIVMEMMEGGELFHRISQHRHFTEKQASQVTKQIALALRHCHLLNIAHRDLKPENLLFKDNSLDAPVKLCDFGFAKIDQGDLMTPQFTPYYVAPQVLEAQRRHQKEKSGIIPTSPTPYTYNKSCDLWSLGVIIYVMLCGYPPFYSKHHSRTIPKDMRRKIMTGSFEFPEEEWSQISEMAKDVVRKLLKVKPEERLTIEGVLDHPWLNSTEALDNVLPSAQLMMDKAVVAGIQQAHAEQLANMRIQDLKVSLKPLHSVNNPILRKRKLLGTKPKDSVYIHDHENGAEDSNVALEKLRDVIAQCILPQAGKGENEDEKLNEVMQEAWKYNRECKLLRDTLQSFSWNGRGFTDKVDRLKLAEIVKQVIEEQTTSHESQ

Consider `S=C([S-])NCCNC(=S)[S-].[Mn+2]`, for which the half-maximal activity concentration (AC50) (in general, the concentration giving half of the maximal activity seen) is 0.789 µM (active).

For `O=C(O)C1(C(=O)Nc2ccc(Cl)cc2Cl)CC1`, the AC50 is 19.1 µM (active).

As for `CCOC(=O)[C@H](C)Oc1ccc(Oc2nc3ccc(Cl)cc3o2)cc1`, the compound was called inactive.

In the case of `N#CSCSc1nc2ccccc2s1`, the AC50 is 14.7 µM (active).

For `O=C(Nc1ccc([N+](=O)[O-])cc1Cl)c1cc(Cl)ccc1O`, the compound was called inactive.

Consider `S=C(S)NCCNC(=S)S.[Mn+2].[S-]C([S-])=NCCN=C([S-])[S-].[Zn+2]`, for which the AC50 was 2.41 µM (active).

On to `CCN(CC)C(=O)c1cccc(C)c1`, for which the call was inactive.
